From PubChem BioAssay (EPA / NIEHS)
Results filed as inconclusive are left out. Active and inactive are the calls of the source. Rule for the calls: active = hit-call score of the fitted dose curve at least 0.9, where 1 is the maximum; inconclusive = response in the unintended direction; inactive = score below 0.9.

Assays:
[1] = CCTE_Mundy_HCI_iCellGluta_NOG_NeuronCount: CCTE's Neurite Outgrowth Assay in iCellGluta cells for Neuron Count, Mundy Lab (AID 2284340);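 note: cells fixed about 48 h after compound addition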
In short: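 Neuron count read by automated high-content imaging of Hoechst 33342 and betaIII-tubulin/Alexa Fluor-488 labelling in human iPSC glutamatergic neurons. Activity fitted relative to DMSO.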

[2] = CCTE_Mundy_HCI_iCellGluta_NOG_NeuriteCount: CCTE's Neurite Outgrowth Assay in iCellGluta cells for Neurite Count, Mundy Lab (AID 2284342);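 note: chemical exposure about 48 hours starting 2 hours after plating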

| SMILES | outcome [1] | outcome [2] |
| --- | --- | --- |
| OCC(O)CO | inactive | inactive |
| CC(=O)CC(c1ccccc1)c1c(O)c2ccccc2oc1=O (stereo not drawn) | – | inactive |
